Assay results from the supplement of paper PMC8371130.
Counter-ions that a name gives are not always drawn.

Test system: HL-1
Assay: relative cell viability (CellTiter-Glo) vs DMSO control (% of DMSO control); higher = more viable cells
In short: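 Compounds at 40, 200, 1000 or 5000 nM in 0.01% DMSO were added to HL-1 mouse atrial cardiomyocytes plated at 1000 cells per well in 384-well plates. The next day, cells were exposed to 1% O2 for 48 h and then reoxygenated for 24 h, or left in normoxia for the same time. Viability was read with CellTiter-Glo luminescence and normalised to vehicle-treated controls.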

[1] = oxygen condition: hypoxia 48 h (1% O2) + reoxygenation 24 h, 40 nM
[2] = oxygen condition: hypoxia 48 h (1% O2) + reoxygenation 24 h, 200 nM
[3] = oxygen condition: hypoxia 48 h (1% O2) + reoxygenation 24 h, 1000 nM
[4] = oxygen condition: hypoxia 48 h (1% O2) + reoxygenation 24 h, 5000 nM
[5] = oxygen condition: normoxia 72 h, 40 nM
[6] = oxygen condition: normoxia 72 h, 200 nM
[7] = oxygen condition: normoxia 72 h, 1000 nM
[8] = oxygen condition: normoxia 72 h, 5000 nM

Structure (SMILES)	relative cell viability [1]	relative cell viability [2]	relative cell viability [3]	relative cell viability [4]	relative cell viability [5]	relative cell viability [6]	relative cell viability [7]	relative cell viability [8]
CCCc1ncc(C[n+]2ccccc2C)c(N)n1 [Amprolium HCl]	104	104	108	110	97.4	104	110	100
Cc1cnc(C(=O)O)c[n+]1[O-] [Acipimox]	105	104	109	116	101	104	107	108
CC(C)(C)CC(C)(C)c1ccc(OCCOCC[N+](C)(C)Cc2ccccc2)cc1 [Benzethonium chloride]	102	94.7	75.7	17.6	97.9	93.1	66.7	18
CCN(CC)CCNC(=O)c1c(C)[nH]c(/C=C2\C(=O)Nc3ccc(F)cc32)c1C [Sunitinib Malate]	106	109	107	115	105	119	114	111
CCCCC1=NC2(CCCC2)C(=O)N1Cc1ccc(-c2ccccc2-c2nnn[nH]2)cc1 [Irbesartan]	103	102	107	108	107	105	102	107
Cc1c(N(C)C)c(=O)n(-c2ccccc2)n1C [Amidopyrine]	107	111	109	114	107	105	110	118
Cc1ccc(C(=O)Nc2ccc(CN3CCN(C)CC3)c(C(F)(F)F)c2)cc1C#Cc1cnc2cccnn12 [Ponatinib]	105	108	113	107	103	103	105	106
CN(C)CCOC(C)(c1ccccc1)c1ccccn1 (stereo not drawn) [Doxylamine Succinate]	111	104	105	109	107	112	117	123
CC1=C(/C=C/C(C)=C/C=C/C(C)=C/C=C/C=C(C)/C=C/C=C(C)/C=C/C2=C(C)CCCC2(C)C)C(C)(C)CCC1 [Beta Carotene]	96.9	95.3	99.9	104	104	92.9	104	104
CCN(CC)CC#CCOC(=O)C(O)(c1ccccc1)C1CCCCC1 (stereo not drawn) [Oxybutynin chloride]	94.2	99.1	98.7	98.8	104	96.3	91.2	107
CN(C)CCc1c[nH]c2ccc(CS(=O)(=O)N3CCCC3)cc12 [Almotriptan malate]	98	99	97.6	91.9	98.2	103	102	52.1
C#CCC(Cc1cnc2nc(N)nc(N)c2n1)c1ccc(C(=O)N[C@@H](CCC(=O)O)C(=O)O)cc1 (stereo partly drawn) [Pralatrexate]	38.6	43	37.3	38.9	44.3	42.7	46.2	41.8
CCC(=O)NCC[C@@H]1CCc2ccc3c(c21)CCO3 [Ramelteon]	104	116	110	111	105	108	118	107
CC[C@@H]1/C=C(\C)C[C@H](C)C[C@H](OC)[C@H]2O[C@@](O)(C(=O)C(=O)N3CCCC[C@H]3C(=O)O[C@H](/C(C)=C/[C@@H]3CC[C@H](Cl)[C@H](OC)C3)[C@H](C)[C@@H](O)CC1=O)[C@H](C)C[C@@H]2OC [Pimecrolimus]	98.7	93.8	101	104	96.8	99.1	94.7	106
Cc1ccccc1N1C(=O)c2cc(S(N)(=O)=O)c(Cl)cc2NC1C (stereo not drawn) [Metolazone]	104	107	107	111	109	110	112	116
COc1ccc(C[C@@H]2c3cc(OC)c(OC)cc3CC[N@+]2(C)CCC(=O)OCCCCCOC(=O)CC[N@@+]2(C)CCc3cc(OC)c(OC)cc3[C@H]2Cc2ccc(OC)c(OC)c2)cc1OC [Cisatracurium besylate]	108	100	107	109	105	103	109	128
CN1C(CCl)Nc2cc(Cl)c(S(N)(=O)=O)cc2S1(=O)=O (stereo not drawn) [Methyclothiazide]	106	98.5	105	110	108	106	109	115
CCN(CC)CC(=O)Nc1c(C)cccc1C [Lidocaine]	111	106	104	111	112	108	109	112
O=C1CCc2cc(OCCCCc3nnnn3C3CCCCC3)ccc2N1 [Cilostazol]	107	107	111	107	105	108	106	109
CCOC(=O)c1ccc(OC(=O)CCCCCNC(=N)N)cc1 [Gabexate mesylate]	107	105	112	108	101	98.9	109	110
CC(=O)OCC(=O)[C@@]12OC(C)(C)O[C@@H]1C[C@H]1[C@@H]3C[C@H](F)C4=CC(=O)C=C[C@]4(C)[C@@]3(F)[C@@H](O)C[C@@]12C [Fluocinonide]	93.4	91.8	89.8	99	92.3	88.7	89.5	91.2
